# In PubChem BioAssay AID1159577 (Broad Institute, 2015):
# About 240 (18%) of roughly 1,300 compounds were called active. Not shown: some 8% with an inconclusive outcome. Not all results are given here. Measured potencies and affinities stand elsewhere. Values without a mark were called inactive. The rule behind the calls is not given here.
# Experiment: toxicity to human hepatoma HepG2 cells – cell-based, cherry-picked samples, cytotoxicity control, dose response (AID 1159577);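 note: 0% = neutral control wells and -100% = positive control wells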
# Settings: HepG2 cytotoxicity counterscreen, plate reader; series mostly up to 19.5 µM; activity change, negative = cytotoxicity: at the top concentration
row,SMILES,"activity change, negative = cytotoxicity"
1,C[C@@H]1CN([C@@H](C)CO)C(=O)c2cccc(NC(=O)c3nc4ccccc4s3)c2O[C@H]1CN(C)C(=O)Nc1ccc2c(c1)OCO2,1.55%
2,CCNC(=O)c1cc2c(c(-c3cccc(-c4cc5ccccc5o4)c3)n1)[C@@H](CCO)N(C(=O)NC(C)C)C2,-12.2%
3,CC(C)(C)[S@](=O)N1Cc2cc(C(=O)NCCN3CCCCC3)nc(-c3cccc(-c4ccc(C#N)cc4)c3)c2[C@@H]1CCO,-3.55% [at 21 µM]
4,COc1ccccc1S(=O)(=O)N(C)C[C@@H]1Oc2cc(/C=C/c3ccccc3)ccc2S(=O)(=O)N([C@H](C)CO)C[C@H]1C,-16.5%
5,O=C(c1ccccc1F)N1CC(=O)N2[C@H](CO)[C@H](c3ccc(-c4cccnc4)cc3)[C@H]2C1,-9.99%
6,C[C@@H]1CN([C@@H](C)CO)C(=O)c2cccc(NC(=O)c3nc4ccccc4s3)c2O[C@H]1CN(C)C(=O)Nc1ccc(C(F)(F)F)cc1,28%
7,CCCNC(=O)N1[C@H](C#N)[C@H](c2ccc(-c3cccnc3)cc2)[C@H]1CO,15.7%
8,COc1ccc2c3c([nH]c2c1)[C@@H](CO)N(Cc1ccccc1)CC31CCN(C(=O)c2cccnc2)CC1,1%
9,CS(=O)(=O)N1[C@H](C#N)[C@H](c2ccccc2-c2ccccc2)[C@H]1CO,-3.69% [at 18 µM]
10,Cc1ccc(S(=O)(=O)N(C)C[C@H]2Oc3ccc(NC(=O)c4ccncc4)cc3C(=O)N([C@@H](C)CO)C[C@@H]2C)cc1,0.724% [at 21 µM]
11,CO[C@H]1CN(C)C(=O)c2cc(NC(C)=O)ccc2OC[C@H](C)N(Cc2ccncc2)C[C@@H]1C,9.85%
12,N#Cc1ccc(-c2ccc(C3[C@@H]4CN(C(=O)C5CC5)C[C@H]3N4)cc2)cc1 (stereo not given in full),5.83%
13,C[C@H]1CN([C@@H](C)CO)C(=O)c2ccccc2-c2ccccc2CO[C@@H]1CN(C)C(=O)Nc1ccc(-c2ccccc2)cc1,-2.44%
14,COc1ccc2c3c([nH]c2c1)[C@@H](CO)N(Cc1ccccc1F)CC31CCN(C(=O)C2CCOCC2)CC1,-8.2%
15,Cc1ccc(S(=O)(=O)N(C)C[C@@H]2OCc3ccccc3-c3c(n(C)c4ccccc34)C(=O)N([C@H](C)CO)C[C@@H]2C)cc1,-6.32% [at 21 µM]
16,Cc1ccccc1S(=O)(=O)N(C)C[C@@H]1OCc2ccccc2-c2c(n(C)c3ccccc23)C(=O)N([C@@H](C)CO)C[C@@H]1C,-1.58%
17,COCC(=O)N1CC2(C1)CN(Cc1ccccc1F)[C@H](CO)c1[nH]c3cc(OC)ccc3c12,12.4%
18,CN(C)CC(=O)Nc1ccc2c(c1)[C@@H]1C[C@H](CC(=O)N3CCOCC3)O[C@@H](CO)[C@@H]1O2,-0.683%

row,SMILES,"activity change, negative = cytotoxicity"
1,N#Cc1ccc(-c2ccc([C@@H]3[C@@H]4CN(S(=O)(=O)Cc5ccccc5)C[C@H]3N4)cc2)cc1,-19.3%
2,N#Cc1ccc(-c2ccc([C@@H]3[C@@H]4CN(Cc5cocn5)C[C@H]3N4)cc2)cc1,-18.2% [at 21 µM]
3,N#Cc1ccc(-c2ccc([C@@H]3[C@@H](CO)N4C(=O)CN(C(=O)C5CCC5)C[C@@H]34)cc2)cc1,10.7%
4,CCCC#Cc1ccc2c(c1)O[C@H](CN(C)C(=O)c1ccccc1F)[C@@H](C)CN([C@H](C)CO)S2(=O)=O,16%
5,C/C=C/c1ccc2c(c1)[C@@H]1[C@@H](CCN1S(=O)(=O)c1ccccc1C)[C@H](CO)N2,0.386%
6,COc1cccc(CNC(=O)c2cc3c(c(-c4cccc(-c5ccncc5)c4)n2)[C@@H](CCO)N([S@](=O)C(C)(C)C)C3)c1,-14.9%
7,C[C@H]1CN([C@@H](C)CO)S(=O)(=O)c2ccc(C#Cc3ccccc3F)cc2O[C@H]1CN(C)C(=O)c1ccc2c(c1)OCO2,26.1%
8,CCCNC(=O)c1cc2c(c(-c3cccc(-c4cc5ccccc5o4)c3)n1)[C@H](CCO)N(C(=O)NC(C)C)C2,26.5%
9,O=C(c1ccccc1F)N1CC(=O)N2[C@H](C1)[C@@H](c1ccc(-c3ccc(F)cc3)cc1)[C@@H]2CO,-5.85%
10,C/C=C/c1ccc([C@H]2[C@@H](CO)N(CC3CCCC3)C23CN(C(=O)CC2CC2)C3)cc1,-13.4%
11,COc1cccc(CN2[C@@H]3CNC[C@H]2[C@H]3c2ccc(-c3ccccc3OC)cc2)c1,-3.18%
12,COc1ccccc1CN1C[C@@H]2N[C@H](C1)C2c1ccc(-c2ccncc2)cc1 (stereo not given in full),-9.04% [at 21 µM]
13,Cc1ccccc1S(=O)(=O)N1C[C@@H]2N[C@H](C1)C2c1ccc(-c2ccc(C#N)cc2)cc1 (stereo not given in full),-10.4%
14,COc1ccccc1-c1ccc([C@@H]2[C@@H](C#N)N[C@@H]2CO)cc1,1.31%
15,CCCC(=O)N1CCC2(CC1)CN(Cc1cccnc1)[C@@H](CO)c1[nH]c3cc(OC)ccc3c12,19.9%
16,CCC(=O)N1CC2(C1)CN(S(=O)(=O)c1ccccc1)[C@@H](CO)c1[nH]c3cc(OC)ccc3c12,23.6%
17,CS(=O)(=O)N1[C@H](C#N)[C@H](c2ccccc2-c2ccc(F)cc2)[C@H]1CO,0.806% [at 21 µM]
